Hit rate of the full screen: of about 16,000 compounds, about 5,700 (36%) were called active. Not shown: some 24% with an inconclusive outcome. Calls follow the shape of the dose curve; as a rule, active = well fitted curve in the direction sought with a large enough effect; inconclusive = small, poorly fitted or top-dose-only effect, or effect the other way; inactive = no such curve, though single readings can be large or run the other way. This is one part of the list.
Target: Cytochrome P450 1A2 (Homo sapiens) (UniProt P05177)
Assay: Cytochrome panel assay with activity outcomes
Settings: recombinant CYP, pro-luciferin dealkylation, luminescence, p450-cyp1a2; series mostly up to 57.1 µM
% is scaled to controls: 0 for no effect and ±100 for the full control effect.

Chain of Cytochrome P450 1A2 (Homo sapiens) (P05177 whole entry, looked up): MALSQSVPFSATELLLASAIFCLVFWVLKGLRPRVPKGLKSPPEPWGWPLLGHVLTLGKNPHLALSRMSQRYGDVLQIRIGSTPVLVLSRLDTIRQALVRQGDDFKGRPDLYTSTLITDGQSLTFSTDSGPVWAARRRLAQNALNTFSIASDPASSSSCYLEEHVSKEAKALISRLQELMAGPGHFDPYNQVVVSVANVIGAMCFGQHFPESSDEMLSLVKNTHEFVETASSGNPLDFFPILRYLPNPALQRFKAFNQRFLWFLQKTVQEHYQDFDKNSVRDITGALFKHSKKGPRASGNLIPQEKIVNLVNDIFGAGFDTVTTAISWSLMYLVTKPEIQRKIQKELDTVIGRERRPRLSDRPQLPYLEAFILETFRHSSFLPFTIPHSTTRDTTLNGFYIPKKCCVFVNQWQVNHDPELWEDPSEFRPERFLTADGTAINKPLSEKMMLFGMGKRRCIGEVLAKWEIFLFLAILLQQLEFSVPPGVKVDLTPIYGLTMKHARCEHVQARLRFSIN

SMILES	AC50	activity, negative = inhibition
CCc1nc(N[C@H](C(=O)O)C(C)CC)c2oc3ccccc3c2n1 (some centres not stated)	inactive	
FC(F)(F)c1ccccc1-c1cc(NCc2ccccc2)ncn1	12.6 µM (active)	
Cc1ccc(S(=O)(=O)Nc2ccccc2C=O)cc1		-16% [at 11.4 µM] (inactive)
Cc1ccc(N(Cc2ccc([N+](=O)[O-])cc2)C(=O)c2ccco2)cc1	12.6 µM (active)	
CCNc1ncc2nc(C)c(=O)n(CCC#N)c2n1	12.6 µM (active)	
CCOC(=O)C(C(=O)NCc1ccc(C)cc1)c1ncc(C(F)(F)F)cc1Cl (configuration not stated)	10 µM (active)	
COc1ccc([C@@H](Nc2ccccn2)c2cc(C(C)(C)C)cc(C(C)(C)C)c2O)cc1		1.22% [at 2.29 µM] (inactive)
C#CCCCO/N=C1/C[C@@H](O)[C@@H](O)[C@@H]2[C@@H]3C(=O)N(C[C@@H]4CCCO4)C(=O)[C@H]3CC[C@H]12		-2.74% [at 11.4 µM] (inactive)
CN(C)/C=C/C(=O)c1ccc(F)cc1	11.2 µM (active)	
CC(=O)[C@H]1CC[C@H]2[C@@H]3C=CC4=CC(=O)CC[C@@]4(C)[C@H]3CC[C@]12C		-8.55% [at 25.6 µM] (inactive)
CCOC(=O)CN(c1ccccn1)S(=O)(=O)c1ccccc1	14.1 µM (active)	
CCn1cc(C(=O)NCC(=O)OC)c2cc(OC)c(OC)cc2c1=O	inactive	
CN1CCC(=C2c3ccccc3CCc3sccc32)CC1		-6.82% [at 25.6 µM] (inactive)
COc1cc(S(C)=O)ccc1-c1nc2ncccc2[nH]1 (configuration not stated)	0.251 µM (active)	
O=C(c1ccco1)N1CCN(C(=O)C2(S(=O)(=O)c3ccc(Cl)cc3)CC2)CC1	inactive	
O=C(Nc1cccc(OC(=O)c2ccco2)c1)c1ccco1	22.4 µM (active)	
Cc1cccc(CNc2ccnc(-c3ccc(C(=O)N(C)C)cc3)n2)c1	25.1 µM (active)	
Nc1[nH]nc2nc3ccccc3nc12	0.316 µM (active)	
CCSc1c(C(=O)NC)ccc2c1C(=O)c1ccccc1C2=O	0.316 µM (active)	
O=c1[nH]c(=O)n([C@@H]2C[C@H](O)[C@H](CO)O2)cc1I	inactive	
CC(C)C(=O)Nc1ccc(NC(=O)c2cccnc2)cn1	inactive	
O=C1[C@@H]2[C@@H](C(=O)N1c1ccc(OCc3ccccc3)cc1)[C@@H]1c3ccccc3[C@@H]2[n+]2ccccc21		-19.6% [at 11.4 µM] (inactive)
Brc1ccc(C2=Nn3c(nnc3-c3cccnc3)SC2)s1	5.01 µM (active)	
C=C1C(=O)C=C2CN(C(=O)c3ccccc3)[C@@](Cc3ccc(OC)cc3)(C(=O)OC)[C@@H]12	15.8 µM (active)	
c1ccc(-n2ncc3c(NCCCN4CCOCC4)ncnc32)cc1	inactive	
C=C(C)[C@H]1CC=C(C)/C(=N/NC(=O)CNc2ccccc2OC)C1	15.8 µM (active)	
O=C(c1ccccc1)c1ccc(OCCn2cnc3ccccc3c2=O)cc1	inactive	

Reference: PubChem BioAssay AID1851 (National Center for Advancing Translational Sciences (NCATS), 2009)
